Measured values taken from the supplement of paper PMC3334620.
The full ranking holds about 33,000 sequences; the median of “E-score (-0.5 to 0.5)” is about -0.012, and the highest 2% start at about 0.27. Shown is part of a subset that was picked to be rich in the highest values.

Target: T1, Vhr1 (UniProt P40522)
T1 sequence: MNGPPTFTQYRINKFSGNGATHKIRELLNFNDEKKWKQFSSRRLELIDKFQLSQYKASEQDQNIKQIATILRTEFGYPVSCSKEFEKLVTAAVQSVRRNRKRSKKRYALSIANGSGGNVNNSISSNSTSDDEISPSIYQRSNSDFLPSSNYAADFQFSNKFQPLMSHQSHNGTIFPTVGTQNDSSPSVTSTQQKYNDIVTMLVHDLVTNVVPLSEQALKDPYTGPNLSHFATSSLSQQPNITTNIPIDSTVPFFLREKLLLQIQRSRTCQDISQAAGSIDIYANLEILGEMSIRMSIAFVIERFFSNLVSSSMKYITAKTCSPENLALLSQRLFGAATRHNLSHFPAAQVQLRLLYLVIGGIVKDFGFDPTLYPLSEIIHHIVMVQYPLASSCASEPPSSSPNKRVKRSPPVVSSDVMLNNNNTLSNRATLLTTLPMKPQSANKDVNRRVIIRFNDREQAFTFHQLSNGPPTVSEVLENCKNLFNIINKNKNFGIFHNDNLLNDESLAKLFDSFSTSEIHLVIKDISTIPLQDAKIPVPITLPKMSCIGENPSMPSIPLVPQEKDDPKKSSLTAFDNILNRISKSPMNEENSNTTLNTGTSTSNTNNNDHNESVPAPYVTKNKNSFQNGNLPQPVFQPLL
Experiment: PBM E-score (8-mer binding enrichment) (E-score (-0.5 to 0.5)); higher = stronger / more preferred TF binding
Details: protein concentration: 200 nM; construct: GST-full length
Summary of the method: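 For each ungapped eight-base word taken together with its reverse complement, the Universal PBM Analysis Suite assigned an E-score. Binding data came from GST-tagged yeast transcription factors, applied at about 100-200 nM, on universal all-10-mer Agilent arrays made double-stranded by primer extension. Fluorescent anti-GST marked bound protein, and scans were normalised with masliner.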

Sequence	PBM E-score
CCCGAGTC	0.387
GACACAGC	0.129
CTACTCAG	0.153
CGCGAATC	0.193
AACGACTT	-0.216
CACGAGTG	-0.0364
CAGTCGAC	0.197
AGGCACAT	0.0884
AACCTCAA	-0.195
ACAGTTCA	0.0273
CAATCGTA	-0.029
AAAGGTGC	-0.162
ACTCGCGC	0.273
AATCACCC	0.38
AGACTCAA	0.214
TATGCTCA	0.0368
ACGCACAG	0.04
GAGATTTA	-0.176
CAACCCGC	0.272
AGTCACGA	0.411
ACCAGCGT	0.0656
ATGTCATA	0.106
TCCCTGCA	0.0302
CAACAACG	0.087
GATTCCGA	0.287

Sequence	PBM E-score
GGTCACAA	0.0224
CACACACA	0.276
ATGGAATA	0.117
TGGACACA	0.0645
CATGTATA	0.28
CAAAGCCG	-0.295
GGGCTGGA	-0.0152
ATGGCTCA	0.293
CACAGTCA	0.244
GTTTCCTA	-0.206
AGCACTGG	-0.0591
ACGCAGTC	0.169
CGTCAACG	-0.0358
ACCTGCCC	0.0405
AACGCGTC	-0.137
AATCACGG	0.259
CTGGAGTC	0.356
GCGCGAAC	0.0578
TACTACTA	0.208
AGAGTCAT	0.45
CGGCAGTA	-0.109
ACGCCCCA	0.112
GCGCTGGA	0.168
AGTGTGAT	0.296
ACTGACCA	-0.0638

Sequence	PBM E-score
AATATATT	0.284
GTCCATCA	-0.104
AAAAGCGC	-0.137
CACTCGAG	-0.029
ACGTTGCA	-0.0853
CGGCGTGA	0.142
CCGAACCA	0.0572
GCAAACTA	0.0776
GCACCTCC	-0.136
AAGAATCA	0.222
GGCCCAGA	-0.26
CTAAGCCA	-0.0787
GGAAGTCA	0.282
CCATCTGC	0.0983
CCTCTCGA	-0.142
ACCGAGTC	0.254
AGGTGACA	0.0488
CGATGAAA	-0.0595
ACCCCAAT	-0.0588
AGAATCAC	0.228
AGGACTCA	0.376
ACCGTTGC	-0.0641
CCGCCCCG	0.365
CGATCCCG	0.0117
CACTCCTA	-0.262

Sequence	PBM E-score
AGACATAT	0.16
GAGGCGGC	0.0803
CACCATGA	0.143
ATCTCCAT	0.0116
ACTCCAGA	0.0505
CATCACAA	0.0244
ACCGGACT	-0.0358
ACGGAGTG	0.00137
GTGACTGA	0.384
ACTGGCAC	-0.113
ACCCAGGA	-0.00244
CGTACTAA	0.153
ATAAGAAG	-0.11
ATATTCTA	0.122
ACACGGAG	-0.0139
ACGATTAG	0.045
ACCCACAC	0.185
CAGTCATG	0.406
CATGCATA	0.0152
CGTAATGA	0.0462
GAGTCCGC	0.224
CTGGTAGA	0.0523
CTGATTGA	0.177
CTAAACAG	-0.00454
ACTGACTG	0.0572

Sequence	PBM E-score
GCGAATCC	0.0147
ACACTATG	0.292
AGTGCACA	0.0902
ACGACGCC	-0.036
AGTCACTC	0.428
CTGTGTTA	0.169
CTGAACCA	0.245
CCAATTCG	-0.173
CGCACACA	0.134
GCGGGGGA	-0.0987
CCCCGCCA	0.398
GCCCCACC	0.265
ACGGAGTC	0.408
GTCACCCA	0.311
ATAGGAAG	0.0182
ACTCACGC	0.366
ATGACTAG	0.369
AGGTCATA	0.0299
GGTAGTGA	0.159
ACCGCCCG	-0.058
AGTAGTTG	0.29
AGATTCCA	0.00955
AGGATGAA	-0.0977
AATGAATC	0.23
GGAGGGGA	0.219

Sequence	PBM E-score
ACTGCTCA	0.0795
ACCCACTG	0.22
ACCCGCGG	0.275
AAGTCGGC	-0.177
TAGTAGAA	-0.199
GCGTGGCA	-0.22
ACGAGTCT	0.0718
CACATGAC	0.272
CCTTCCCC	0.0876
ACTCACTC	0.254
ATGTGTCC	0.157
AACCAATG	0.209
ACTACTCA	0.238
ACGCGAAA	-0.0435
ATTGACTC	0.3
ACGCGATG	0.148
GCGACTAC	0.341
ATTGAAGC	-0.163
GACACATA	0.197
AGTCAGCG	0.347
AGTCACTG	0.384
TATGGAGA	-0.137
GCCCATGA	0.262
ATATTGGG	-0.038
ATTACTTG	0.164

Sequence	PBM E-score
ATCAGAAC	0.0119
ATAGTCAT	0.411
ATAATCAA	0.0618
ACAATATA	0.221
AAGAATAC	0.0498
ACATGACG	-0.0758
ACTGAGTC	0.454
AAATAGTC	0.0418
GCAGGCCA	0.117
GATGCTGA	0.0169
ACCGATTC	-0.0343
CATGCTCC	-0.08
CAGTCAAA	-0.0678
ACTACACG	0.221
ATGTGGTG	0.227
ACAGGTTG	0.0217
CGACCCCC	-0.261
ATTGGCCG	-0.13
CATACTCG	0.18
CACTCGTA	-0.0431
AGAACACT	0.108
CGACTCTC	0.278
AGCAGCGG	0.0635
CCCCGCCC	0.258
ACGACTGC	-0.0133
